Each structure is given as a SMILES string. Records with an inconclusive call do not appear. Entries that show only a call come without a potency. Active and inactive are the calls of the source. Unless noted, calls follow the shape of the dose curve; as a rule, active = well fitted cell-killing curve with a large enough effect in the repeat runs; inconclusive = weak or mixed curves, or effect the other way; inactive = no such curve, though single readings can be large or run the other way.

The target of the first test is Glucocorticoid receptor (Homo sapiens) (UniProt P04150). As to the kind of experiment: qHTS assay to identify small molecule antagonists of the glucocorticoid receptor (GR) signaling pathway (AID 720692; active = well fitted inhibition curve with a large enough effect in the signal ratio in the repeat runs, not every such curve was filed as active; the % refers to the signal ratio). The note with it: GR-bla HeLa, beta-lactamase FRET ratio, dexamethasone-stimulated, 18 h; series mostly up to 58.5 µM. An outline of the steps: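 In a 1536-well cell format, compounds were added 4 h after seeding GR-bla HeLa cells, together with dexamethasone at 5 nM final; reporter activity was measured by FRET-substrate fluorescence following 18 h at 37 C.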
Sequence of Glucocorticoid receptor (Homo sapiens) (P04150 whole entry, looked up): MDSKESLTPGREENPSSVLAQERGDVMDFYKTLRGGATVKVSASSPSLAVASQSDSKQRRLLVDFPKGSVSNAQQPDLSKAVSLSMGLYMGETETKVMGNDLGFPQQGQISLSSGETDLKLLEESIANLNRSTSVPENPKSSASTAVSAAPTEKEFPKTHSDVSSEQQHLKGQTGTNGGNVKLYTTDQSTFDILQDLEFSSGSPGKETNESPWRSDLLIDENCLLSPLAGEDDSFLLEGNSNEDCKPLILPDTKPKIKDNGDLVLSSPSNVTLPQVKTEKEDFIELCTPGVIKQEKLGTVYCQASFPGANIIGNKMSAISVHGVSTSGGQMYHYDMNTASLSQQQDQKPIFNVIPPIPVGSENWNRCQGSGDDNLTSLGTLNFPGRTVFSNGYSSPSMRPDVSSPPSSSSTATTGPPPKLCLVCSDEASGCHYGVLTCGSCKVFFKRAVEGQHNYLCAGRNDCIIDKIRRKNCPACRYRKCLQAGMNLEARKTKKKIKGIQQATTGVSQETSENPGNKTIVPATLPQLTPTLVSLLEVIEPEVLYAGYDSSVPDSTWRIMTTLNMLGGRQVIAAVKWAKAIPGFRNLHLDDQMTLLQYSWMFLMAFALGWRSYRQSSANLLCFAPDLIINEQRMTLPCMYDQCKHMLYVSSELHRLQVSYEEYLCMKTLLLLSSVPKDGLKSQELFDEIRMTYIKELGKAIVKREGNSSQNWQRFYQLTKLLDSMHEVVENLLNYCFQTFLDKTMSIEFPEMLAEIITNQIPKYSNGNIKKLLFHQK
In general terms: qHTS replaces the single test concentration by a dilution series.
Regarding `CC(C)c1cc(C(C)C)cc(C(C)C)c1`, the result was inactive.

On to `C=CCON/C(CCC)=C1\C(=O)CC(C)(C)C(C(=O)OC)=C1O`, for which the result was inactive.

For the compound `CN(C)CCC[C@@]1(c2ccc(F)cc2)OCc2cc(C#N)ccc21`, the result was inactive.

In the case of `C=COCCCCO`, the result was inactive.

For the compound `CC(O)C(CO)C(C)O` (stereo unspecified), the result was inactive.

For `CC[N+](C)(CC)CC`, the result was inactive.

Test system in another test: not listed separately
Description: qHTS assay to identify small molecule antagonists of the glucocorticoid receptor (GR) signaling pathway - cell viability counter screen (AID 720693). Also: nearly all actives have a fitted effect of over 55% in size. The note with it: GR-bla HeLa viability, CellTiter-Glo luminescence, 18 h, with 5 nM dexamethasone present; series mostly up to 58.5 µM.
Consider `CCCCC(CC)CCC(CC(C)C)OS(=O)(=O)O` (stereo unspecified), for which the result was inactive.

With `C=C(C)C(=O)OCCCC`, the result was inactive.

For the compound `CC(C)C(C)C`, the result was inactive.

Take `CC(=O)Oc1ccc(C(C)=O)cc1`: the outcome was inactive.

For the compound `CCCCCCCCC1CO1` (stereo unspecified), the call was inactive.

With `CC(C)c1cc(C(C)C)cc(C(C)C)c1`, the compound was classed as inactive.

Take `C=CC(=O)OCC[N+](C)(C)C`: the outcome was inactive.

For the compound `CN(C)c1cc(NC(=O)CNC(C)(C)C)c(O)c2c1C[C@H]1C[C@H]3[C@H](N(C)C)C(=O)C(C(N)=O)=C(O)[C@@]3(O)C(=O)C1=C2O`, the compound was classed as inactive.

For the compound `CCCCCC(CC)OC(=O)CCCOc1ccc(Cl)cc1Cl` (stereo unspecified), the call was inactive.

On to `Cc1ccc2ccccc2n1`, for which the call was inactive.

For `C=CCON/C(CCC)=C1\C(=O)CC(C)(C)C(C(=O)OC)=C1O`, the call was inactive.

Turning to `CCCCCCC(O)CO` (stereo unspecified), the compound was called inactive.

Take `Cc1ccc(O)c([N+](=O)[O-])c1`: the outcome was inactive.

For `CCCCCC(=O)CC`, the result was inactive.

As to `O=C1c2ccccc2C(=O)N1CO`, the result was inactive.

Consider `CN(C)CCC[C@@]1(c2ccc(F)cc2)OCc2cc(C#N)ccc21`, for which the call was inactive.

On to `C=COCCCCO`, for which the compound was classed as inactive.

As for `O=C(O)Cc1c(Cl)ccc(Cl)c1Cl`, the call was inactive.

In the case of `CC(O)C(CO)C(C)O` (stereo unspecified), the result was inactive.

With `CCOC(=O)CC`, the compound was called inactive.

With `O=C1CC2(CCCC2)CC(=O)N1CCNCC1COc2ccccc2O1` (stereo unspecified), the result was inactive.

For the compound `CCC(=O)OCCOc1ccccc1`, the outcome was inactive.

As to `CC1=C(O)C(=O)CO1`, the compound was called inactive.

For `CC[N+](C)(CC)CC`, the result was inactive.

Take `O=C(OOC(=O)c1ccccc1)c1ccccc1`: the compound was called inactive.

Take `CCCCC(CC)COC(=O)CC#N` (stereo unspecified): the call was inactive.

As to `O=S(=O)(O)c1cc(I)c(O)c2ncccc12`, the compound was classed as inactive.

Take `Cc1nc2ccc(Cl)cc2[nH]1`: the outcome was inactive.

Turning to `COC(C)(C)CC(C)=O`, the compound was classed as inactive.

Turning to `CCCC(=O)CC`, the call was inactive.

Consider `N#CC1(N)CCCCC1`, for which the call was inactive.

Test system in the next test: not listed separately
Description: qHTS assay for identifying genotoxic compounds that show differential cytotoxicity against isogenic chicken DT40 cell lines with known DNA damage response pathways - wild type cell line (AID 743012). Also: nearly all actives have a fitted effect of over 60% in size. Also: potency is read from the fitted curve at half-maximal effect. The conditions noted are these: DT40 wild type chicken cells viability, CellTiter-Glo, 40 h; series mostly up to 68.4 µM. In short, it runs like this:
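Viability of DNA repair-proficient chicken DT40 cells was assessed by CellTiter-Glo luminescence following 40 h compound exposure at 37 C/5% CO2.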
Consider `CC(=O)OCC(=O)[C@@]1(O)CC[C@H]2[C@@H]3CCC4=CC(=O)C=C[C@]4(C)[C@H]3[C@@H](O)C[C@@]21C`, for which the Potency result is “inactive”.

As for `CCCCC(CC)CCC(CC(C)C)OS(=O)(=O)O` (stereo unspecified), the Potency result is “inactive”.

For `C=C(C)C(=O)OCCCC`, the Potency result is “inactive”.

For the compound `CC(C)C(C)C`, the Potency result was “inactive”.

With `CC(=O)Oc1ccc(C(C)=O)cc1`, the Potency result is “inactive”.

Regarding `CCCCCCCCC1CO1` (stereo unspecified), the Potency result is “inactive”.

Take `CC(C)c1cc(C(C)C)cc(C(C)C)c1`: the Potency entry is “inactive”.

With `C=CC(=O)OCC[N+](C)(C)C`, the Potency result was “inactive”.

Take `CC1(C)C(=O)C(C)(C)C1=O`: the Potency entry was “inactive”.

As for `CCCCCC(CC)OC(=O)CCCOc1ccc(Cl)cc1Cl` (stereo unspecified), the Potency entry was “inactive”.

`Cc1ccc2ccccc2n1`: the Potency result is “inactive”.

Turning to `Cc1ccc(O)c([N+](=O)[O-])c1`, the Potency entry is “inactive”.

As for `CCCCCC(=O)CC`, the Potency result was “inactive”.

Regarding `O=C1c2ccccc2C(=O)N1CO`, the Potency entry is “inactive”.

As to `CN(C)CCC[C@@]1(c2ccc(F)cc2)OCc2cc(C#N)ccc21`, the Potency result was “inactive”.

`CC(C)C[P+](C)(CC(C)C)CC(C)C`: the Potency result was “inactive”.

Regarding `C=COCCCCO`, the Potency entry was “inactive”.

For the compound `O=C(O)Cc1c(Cl)ccc(Cl)c1Cl`, the Potency result is “inactive”.

On to `CC(O)C(CO)C(C)O` (stereo unspecified), for which the Potency result is “inactive”.

`CCOC(=O)CC`: the Potency result is “inactive”.

For the compound `O=C1CC2(CCCC2)CC(=O)N1CCNCC1COc2ccccc2O1` (stereo unspecified), the Potency was 21.1 µM (active).

For the compound `CCC(=O)OCCOc1ccccc1`, the Potency entry was “inactive”.

Turning to `CC[N+](C)(CC)CC`, the Potency result is “inactive”.

In the case of `O=C(OOC(=O)c1ccccc1)c1ccccc1`, the Potency entry is “inactive”.

With `CCCCC(CC)COC(=O)CC#N` (stereo unspecified), the Potency entry is “inactive”.

On to `Cc1nc2ccc(Cl)cc2[nH]1`, for which the Potency result was “inactive”.

Consider `CC(=O)Nc1ccc(OCCOCCOc2ccc(NC(C)=O)cc2)cc1`, for which the Potency result is “inactive”.

`CCCC(=O)CC`: the Potency result was “inactive”.

With `N#CC1(N)CCCCC1`, the Potency result was “inactive”.

Test system in the next test: not listed separately
As to the kind of experiment: qHTS assay for identifying genotoxic compounds that show differential cytotoxicity against isogenic chicken DT40 cell lines with known DNA damage response pathways - Rev3 mutant cell line (AID 743014). Also: nearly all actives have a fitted effect of over 55% in size. Also: potency is read from the fitted curve at half-maximal effect. The note with it: chicken DT40 Rev3-/- viability, CellTiter-Glo, 40 h; series mostly up to 68.4 µM.
As to `CC(=O)OCC(=O)[C@@]1(O)CC[C@H]2[C@@H]3CCC4=CC(=O)C=C[C@]4(C)[C@H]3[C@@H](O)C[C@@]21C`, the Potency entry is “inactive”.

Take `CCCCC(CC)CCC(CC(C)C)OS(=O)(=O)O` (stereo unspecified): the Potency result was “inactive”.

For the compound `C=C(C)C(=O)OCCCC`, the Potency result was “inactive”.

Turning to `CC(C)C(C)C`, the Potency entry is “inactive”.

Consider `CC(=O)Oc1ccc(C(C)=O)cc1`, for which the Potency result is “inactive”.

For `CCCCCCCCC1CO1` (stereo unspecified), the Potency result is “inactive”.

Take `CC(C)c1cc(C(C)C)cc(C(C)C)c1`: the Potency entry was “inactive”.

With `C=CC(=O)OCC[N+](C)(C)C`, the Potency result is “inactive”.

Turning to `CCCCCC(CC)OC(=O)CCCOc1ccc(Cl)cc1Cl` (stereo unspecified), the Potency result was “inactive”.

With `Cc1ccc2ccccc2n1`, the Potency result is “inactive”.

As to `C=CCON/C(CCC)=C1\C(=O)CC(C)(C)C(C(=O)OC)=C1O`, the Potency entry is “inactive”.

As to `CCCCCCC(O)CO` (stereo unspecified), the Potency entry was “inactive”.

For the compound `Cc1ccc(O)c([N+](=O)[O-])c1`, the Potency entry is “inactive”.

For the compound `O=C1c2ccccc2C(=O)N1CO`, the Potency entry was “inactive”.

As to `CN(C)CCC[C@@]1(c2ccc(F)cc2)OCc2cc(C#N)ccc21`, the Potency result is “inactive”.

Turning to `CC(C)C[P+](C)(CC(C)C)CC(C)C`, the Potency entry is “inactive”.

On to `C=COCCCCO`, for which the Potency entry was “inactive”.

Consider `O=C(O)Cc1c(Cl)ccc(Cl)c1Cl`, for which the Potency entry is “inactive”.

On to `CC(O)C(CO)C(C)O` (stereo unspecified), for which the Potency result is “inactive”.

`CCOC(=O)CC`: the Potency entry was “inactive”.

With `O=C1CC2(CCCC2)CC(=O)N1CCNCC1COc2ccccc2O1` (stereo unspecified), the Potency was 26.6 µM (active).

In the case of `CCC(=O)OCCOc1ccccc1`, the Potency entry is “inactive”.

With `CC1=C(O)C(=O)CO1`, the Potency result was “inactive”.

On to `CC[N+](C)(CC)CC`, for which the Potency result is “inactive”.

Consider `O=C(OOC(=O)c1ccccc1)c1ccccc1`, for which the Potency entry was “inactive”.

On to `CCCCC(CC)COC(=O)CC#N` (stereo unspecified), for which the Potency entry was “inactive”.

Consider `COC(C)(C)CC(C)=O`, for which the Potency is 54.5 µM (active).

Turning to `CC(=O)Nc1ccc(OCCOCCOc2ccc(NC(C)=O)cc2)cc1`, the Potency result is “inactive”.

With `CCCC(=O)CC`, the Potency result was “inactive”.

On to `N#CC1(N)CCCCC1`, for which the Potency entry was “inactive”.

Values taken from PubChem BioAssay (Tox21).
